Results published in PubChem BioAssay (NCI).
Where “and” joins values, the source holds several entries; their conditions need not be identical. Equal entries are not always repeated. About 83,000 compounds went through this panel and 20% of them were active in at least one assay; those are over-represented in the sample as a whole.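 Single-concentration screen, 48 h exposure, 96-well plates. Endpoint: percent growth. Below 10 = active.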 Calls of active or inactive are those of the source.

test system: MDA-MB-468 breast; assay: NCI-60 one-dose screen, 48 h (100 = growth as untreated, 0 = no growth, -100 = all killed); details: 10 µM unless noted

Row | SMILES | growth
1 | C(=C(\C1=NCCN1)n1ccc2ccccc21)/c1ccccc1 | 96.5% (inactive)
2 | COc1ccc(-c2nc(SCC(C)C)nc(N/N=C\c3ccc(F)cc3)c2C#N)cc1 | 102% (inactive)
3 | CC(C)CCNCC(O)Cn1c2ccccc2c2ccccc21 (stereo not given) | 2.41% (active)
4 | CCCO/N=C/c1ccccn1 | 115% (inactive) and 120% (inactive)
5 | COc1ccc(-c2nc3c(N)c(CO)c(C)nc3o2)cc1 | 67.5% (inactive)
6 | COc1ccc(-c2csc(NC(=O)c3ccc(Cc4n[nH]c(=O)c5cccnc45)cc3)n2)cc1 | 64.2% (inactive)
7 | O=C1c2cc3c(cc2-c2c1c1ccc(F)cc1c(=O)n2CCCN1CCOCC1)OCO3 | 18.5% (inactive)
8 | CCc1ccc(CCC(=O)Nc2ncc(Cc3ccccc3)s2)o1 | 28.1% (inactive)
9 | CCCCNCC(O)c1cc2c(Cl)cc(Cl)cc2c2cc(C(F)(F)F)ccc12 (stereo not given) | -86.2% (active)
10 | c1cc[n+](Cc2c3ccccc3cc3c2ccc2ccccc23)cc1 | -40.5% (active)
11 | Nc1nc(Nc2cccc(F)c2)nc2ccccc12 | 8.81% (active)
12 | O=C(NCCN1CCCC1)c1ccc(-c2nc3ccc4[nH]ncc4c3c3c2CCCC3)cc1 | -43.9% (active)
13 | O=S(=O)(O)c1ccc(Cl)cc1 | 105% (inactive)
14 | O=C(NC1CC1)c1ccc(-c2nc3ccc4[nH]ncc4c3c3c2CCCC3)cc1 | 8.81% (active)
15 | CCC(CC)COC(=O)c1ccc(O)c(O)c1 | 80.6% (inactive)
16 | CCN1C(=O)N(CC)C2C1NN=c1s/c(=C\c3ccccc3)c(=O)n12 (stereo not given) | 22.5% (inactive)
17 | CCCCCCCC[C@@H](O)CC(=O)N[C@@H](CC(N)=O)C(=O)N[C@@H](CCC(N)=O)C(=O)N[C@@H](CC(=O)c1cc(C)cc(O)c1C(=O)c1c(O)cccc1O)CC(C)C | 3.34% (active)
18 | CC[C@@H](C)/C=C(C)/C=C/C(O)=C1\C(=O)N[C@@H](Cc2ccc(OC(=O)[C@@](OC)(c3ccccc3)C(F)(F)F)cc2)C1=O | 110% (inactive)
19 | COc1cc(C(=O)c2ccc3c(c2)OCO3)cc(OC)c1OC | 9.88% (active) and -4.92% (active)
20 | COc1cc2nc3cc([N+](=O)[O-])ccc3c(NCCNCC(C)(C)O)c2cc1OC | -37.5% (active)

Row | SMILES | growth
21 | CCCCCCCC(C)NCCO (stereo not given) | 104% (inactive)
22 | O=S(=O)(Nc1ccc(Cl)c(C(F)(F)F)c1)c1ccc(-c2cnc(C3CC3)o2)cc1 | -7.54% (active)
23 | O=c1oc2ccc([N+](=O)[O-])cc2cc1Br | 101% (inactive)
24 | OC(c1cccc(C(F)(F)F)c1)c1cnccc1NC1CCCCC1 (stereo not given) | 33% (inactive)
25 | Cc1ccc(NC(=O)Cn2cc(CN3CCN(c4ccnc5cc(Cl)ccc45)CC3)nn2)cc1 | 88.1% (inactive)
26 | COc1cc(Cl)cc(-c2nn(-c3cccc(NC(=O)Nc4ccc(Cl)c(C(F)(F)F)c4)c3)cc2-c2ccncc2)c1 | -14.4% (active)
27 | CCNC(=O)Nc1ccc(-c2nc3c(c(N4CCOC[C@@H]4C)n2)CCN(C2COC2)C3)cc1 | 13.5% (inactive) and -25.6% (active)
28 | Nc1c(Br)cc(Br)cc1-c1n[nH]c(=O)[nH]c1=O | 104% (inactive)
29 | CCCC(=O)NC(c1cccc(N(C)C)c1)c1cc(C)c2cccnc2c1O (stereo not given) | 24.8% (inactive)
30 | CC(C)CC(NC(=O)C(CCCN=C(N)N)NC(=O)OCc1ccccc1)C(=O)NC(CNC(=O)/C=C/c1ccccc1)C(C)C (stereo not given) | 94.4% (inactive)
31 | CC(=O)c1sc(-c2ccccc2)cc1N | 91.7% (inactive)
32 | Cc1cccc2nc3ccccc3c(Nc3ccc(NS(C)(=O)=O)cc3)c12 | 67.9% (inactive)
33 | COc1nc2ccccc2cc1/C=[N+](\[O-])c1ccccc1 | 88.6% (inactive)
34 | O=C(/C=C/CN1CCOCC1)Nc1cc2c(Nc3cccc(Cl)c3F)ncnc2cc1OCCOC(F)F | -15.3% (active)
35 | O=[N+]([O-])c1cc(Br)cc2c1[nH]c1ccc(Br)cc12 | 70.3% (inactive)
36 | CN(C)CCN(C)CC(C)(C)C(=O)/C=C/c1ccc(Cl)cc1 | -46.2% (active)
37 | O=C1c2c(c3c4cccnc4[nH]c3c3ccc4ccccc4c23)C(=O)N1CCN1CCNCC1 | 87.1% (inactive)
38 | O=C(N/N=C/c1cccc2ccccc12)C1CC1 | 120% (inactive) and 106% (inactive)
39 | CC(=O)N[C@@H](CNC(=O)c1cc(NC(=O)c2cc(NC(=O)c3cc(NC(=O)c4nccn4C)cn3C)cn2C)cn1C)CC(=O)Nc1cn(C)c(C(=O)Nc2cc(C(=O)Nc3cc(C(=O)Nc4cc(C(=O)NCCCN(C)CCCNC(=O)c5cccc(C(=O)O)c5)n(C)c4)n(C)c3)n(C)c2)n1 | 71.5% (inactive)
40 | Cc1cccc(NC(=O)c2sc3nc4c(cc3c2N)CCCC4)c1C | 19.3% (inactive)
